# Source: PubChem
# GRK2 inh – inhibitors of human GRK2 displacing RNA aptamer | P25098 | bead flow cytometry, FAM-aptamer displacement from GRK2 | inhibition of aptamer binding, % at 10 µM | 0.59% of 330,000 active | AID 488847;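 active = inhibition of aptamer binding above 40%, roughly 3 SD of noise, on plates passing a quality check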;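 note: median bead fluorescence of bound FAM aptamer so fluorescent compounds give negative values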
# Neddylation inh – cullin neddylation inhibition; inhibition, % at 25 µM; P61081+Q13564; 0.58% of 360,000 active; TR-FRET cullin neddylation, biochemical; in the data active = inhibition above about 36%
# Target sequence (P61081 whole entry, looked up): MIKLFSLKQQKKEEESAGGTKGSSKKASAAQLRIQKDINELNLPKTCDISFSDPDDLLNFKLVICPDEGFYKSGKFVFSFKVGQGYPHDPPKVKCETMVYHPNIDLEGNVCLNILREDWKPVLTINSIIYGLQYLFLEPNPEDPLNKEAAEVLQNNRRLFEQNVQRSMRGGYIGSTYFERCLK
# Target sequence (Q13564 whole entry, looked up): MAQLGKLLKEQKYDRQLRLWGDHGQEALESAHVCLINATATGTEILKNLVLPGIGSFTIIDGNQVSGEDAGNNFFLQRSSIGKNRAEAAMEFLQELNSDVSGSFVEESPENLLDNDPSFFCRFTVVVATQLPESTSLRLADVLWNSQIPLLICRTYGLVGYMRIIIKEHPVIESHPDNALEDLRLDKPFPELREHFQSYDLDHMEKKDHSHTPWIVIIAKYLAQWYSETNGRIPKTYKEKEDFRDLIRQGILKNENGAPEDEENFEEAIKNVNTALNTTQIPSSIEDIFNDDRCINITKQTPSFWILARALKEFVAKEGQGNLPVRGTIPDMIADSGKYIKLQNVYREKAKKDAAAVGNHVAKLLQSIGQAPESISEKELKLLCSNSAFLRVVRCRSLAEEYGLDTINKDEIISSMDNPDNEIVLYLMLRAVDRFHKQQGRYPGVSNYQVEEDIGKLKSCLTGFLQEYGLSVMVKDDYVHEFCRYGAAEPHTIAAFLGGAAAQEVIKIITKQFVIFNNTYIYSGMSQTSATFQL
# H9c2 protect – modulators protecting cardiomyocytes from myocardial damage. protection from H2O2 cell death, % at 20 µM. 0.63% of 360,000 active. H9c2 cardiomyocytes, H2O2 injury protection, ATPLite, 2 h;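 active = compounds giving at least 50% protection of heart cells from peroxide-induced death in the single-dose screen, raw or plate-pattern-corrected value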;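 note: 0% = DMSO wells with peroxide and 100% = DMSO wells without peroxide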
# HDAC3 inh – inhibitors of human histone deacetylase 3; O15379; recombinant HDAC3, fluorogenic peptide/trypsin coupled, fluorescence; inhibition, % at 8.3 µM; 0.15% of 320,000 active; AID 2718; in the data active = inhibition above about 26%, passing the limit was not always enough
# GRK2 inh confirm – human GRK2 inhibition confirmation, cherry pick 1 | 4% of 2,000 active | shares compounds with GRK2 inh | aptamer displacement, % at 10 µM | bead-bound GRK2, FAM-aptamer displacement, flow cytometry;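 active = aptamer displacement above 40%, near three times the noise of non-fluorescent compounds, on plates passing quality checks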;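 note: negative values mostly reflect intrinsic compound fluorescence rather than true enhancement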
# Aptamer quench – counter-screen for GRK2 aptamer inhibitors: fluorescent aptamer quenchers; shares compounds with GRK2 inh; fluorescence change (kMESF span), kMESF (no concentration beside the values); 110 tested, under 10 active; Fluorescent RNA aptamer beads, quenching, flow cytometry; active compounds read high; AID 504521;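 active = compounds whose bead fluorescence drops by more than 37 kMESF across the dose range, marking them as dye quenchers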
# Aptamer quench SP – aptamer fluorescence quenching in GRK2 counter-screen; 2,000 tested, under 10 active; shares compounds with GRK2 inh; AID 504580; Carboxyfluorescein RNA aptamer on beads, flow cytometry quenching; active compounds read low; fluorescence response (% of DMSO), % at 10 µM;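 active = compounds that quench the bead-bound fluorescent RNA probe, cutting fluorescence to under half of the solvent control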;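 note: counterscreen run without GRK2 so only probe quenching by compound is measured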
# GRK2 confirm 2 – human GRK2 inhibition confirmation, cherry pick 2. inhibition of aptamer binding, % at 10 µM. 360 tested, under 10 active. bead-bound GRK2, FAM-aptamer displacement, flow cytometry. shares compounds with GRK2 inh;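 active = inhibition of aptamer binding above 40%, about triple the noise seen with nonglowing compounds, on plates passing quality control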;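 note: negative values mostly come from compounds that fluoresce themselves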
# FAM quench SP – quenches fluorescent RNA aptamer, GRK2 hit artifact; shares compounds with GRK2 inh; fluorescence response vs DMSO, % at 10 µM; carboxyfluorescein RNA aptamer beads, flow cytometry quenching; active compounds read low; 360 tested, under 10 active; AID 588494;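 active = response vs DMSO under 50%, meaning signal dropped by over half, treated as fluorescence quencher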;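 note: labelled aptamer on streptavidin beads without GRK2 as a quench counter-screen; 100% = bead fluorescence of DMSO wells and lower means quenching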
# FAM quench PS1 – counter-screen for GRK2 aptamer binding inhibitors: aptamer fluorescence quenching. fluorescence ratio to DMSO, % at 11.1 µM. Bead-bound FAM RNA aptamer fluorescence quenching, flow cytometry; active compounds read low. 35 tested, under 10 active. shares compounds with GRK2 inh;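 active = compounds that dim the fluorescent label, raw bead signal shifting by over 33 units between lowest and highest dose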
# * hit, by the source's call; u = inconclusive; x = no result shown. The list is not random: actives were taken first. Their share in the collection is about 1.8%.
SMILES,GRK2 inh,Neddylation inh,H9c2 protect,HDAC3 inh,GRK2 inh confirm,Aptamer quench SP,others
C#CCOCCOCCOCCNc1nc(N2CCOCC2)nc(N2CCN(C(=O)CCCCCCCCCCNC(=O)[C@H](CO)n3cc(CCCSC)nn3)CC2)n1,50.0*,-4.3,14.6,-10.4,-4.8,99.2,
CCCn1c(N)c(C(=O)CN(C)CC(=O)Nc2ccc(F)cc2)c(=O)[nH]c1=O,0.0,-22.8,1.1,x,x,x,
Cc1cc2cc(CNS(=O)(=O)c3ccccc3)ccc2n1C,54.0*,-149.3,32.9,x,3.0,84.0,
COC(=O)/C=c1/s/c(=C(/C#N)C(=O)N2CCCCC2)n(-c2ccccc2)c1=O,5.0,-0.7,12.6,x,x,x,
Cc1ccc(CNC(=O)c2cc3c(=O)n4ccccc4nc3n(Cc3ccco3)c2=N)cc1,1.0,x,-13.3,-4.9,x,x,
CCc1nc2c(OCCOC)cccn2c1N(C)C(=O)c1ccco1,x,-4.5,-1.6,x,x,x,
Cc1cc(OCCn2nc(C(=O)O)c3ccccc3c2=O)ccc1C(C)C,x,-2.0,6.1,x,x,x,
NC(=O)c1c(NC(=O)c2ccccc2F)sc2c1CCC2,x,21.1,-4.2,x,x,x,
O=C(N/N=C/c1ccc(OC(=O)c2ccccc2Cl)cc1)c1ccccn1,1.0,20.4,-1.4,-4.9,x,x,
O=C(NCCCN1CCN(c2cccc(Cl)c2)CC1)C1(S(=O)(=O)c2ccc(Cl)cc2)CC1,28.0,1.5,3.0,5.1,-19.1,88.1,
COc1ccc(OCCN(C)C(=O)c2cccc(S(=O)(=O)N(C)c3ccccc3)c2)cc1,1.0,0.3,2.8,-2.2,x,x,
C=CCn1c(SCC(=O)c2ccc(O)c(O)c2)nnc1-c1cccc(C)c1,1.0,-10.5,42.5,4.8,x,x,
Cc1cc2cc(CNC(=O)c3ccc(S(=O)(=O)N4CCCC4)cc3)ccc2n1C,3.0,-110.8,8.4,u,x,x,
Cc1ccc(NC(=S)NC(=O)C2CCCCC2)c(Br)c1,0.0,0.0,-12.7,8.5,x,x,
COc1cc([C@@H]2C[C@H]3CN(c4ccccc4)C(=O)[C@]34CCCN24)cc(OC)c1OC,0.0,4.8,6.2,-11.8,x,x,
O=C1C2CCCCN2C(=O)N1CCCCN1CCN(c2ccccc2Oc2ccccc2)CC1 (stereo unspecified),1.0,4.0,2.2,u,x,x,
CCC(C)NC(=O)[C@@H]1CSC2c3ccccc3C(=O)N21 (stereo partly specified),20.0,-2.7,-1.7,0.3,x,x,
O=C(O)Cc1ccc(-n2cccc2)cc1,99.0*,4.3,-5.8,1.7,99.0*,120.8,Aptamer quench=9.5;FAM quench PS1=98.0
CCCCOCCCNC(=O)C[C@@H]1C[C@@]2(C(=O)OC)CCCCC=C2N(Cc2ccc3c(c2)OCO3)C1=O,x,-3.9,x,x,x,x,
CCc1ccc(/C=C2/SC(=S)N(CCC(=O)Nc3cccnc3)C2=O)cc1,0.0,-8.6,-12.7,-2.4,x,x,
CN(c1ncc(C(F)(F)F)cc1Cl)N1C(=O)c2cccc([N+](=O)[O-])c2C1=O,57.0*,5.0,-12.5,2.2,-0.2,101.9,
Cc1cc(C)c(NC(=S)NC(CO)(CO)CO)c(C)c1,0.0,3.4,2.2,3.7,x,x,
Cc1c(C(=O)N/N=C/c2c(O)ccc3ccccc23)nnn1-c1nonc1N,2.0,29.8,59.6*,-9.0,x,x,
CN(C)NC(=S)Nc1ccc2nc(-c3ccccn3)c(-c3ccccn3)nc2c1,4.0,25.8,5.5,4.4,x,x,
Nc1ccc2c(c1)nc(Cc1ccccc1)n2CCO,3.0,21.9,-2.8,2.0,x,x,
SMILES,GRK2 inh,Neddylation inh,H9c2 protect,HDAC3 inh,GRK2 inh confirm,Aptamer quench SP,others
COc1cc(C(N)=O)cc(Br)c1OCc1ccccc1,100.0*,-4.3,-6.7,5.2,x,x,GRK2 confirm 2=7.8;FAM quench SP=105.0
COc1cccc(NC(=O)CCCCCN2C(=O)[C@@H]3Cc4ccccc4CN3C2=O)c1,0.0,-3.7,-1.1,-2.5,0.6,93.8,
CCCc1c(C(=O)N/N=C/c2ccoc2)nnn1-c1nonc1N,x,3.6,-1.1,x,x,x,
COc1ccc(/C=N\NC(=S)SCN2C(=O)C3CCC(C)(C2=O)C3(C)C)cc1 (stereo unspecified),4.0,-9.2,5.5,19.3,x,x,
CCn1c(C(=O)O)c(CC(=O)N(C)c2ccc(OC)cc2OC)c2ccccc21,58.0*,-3.8,6.8,2.6,6.4,75.1,
Cc1cccc(NC(=O)CSc2cccc3cccnc23)c1,1.0,34.6,-8.5,3.0,x,x,
CN(Cc1ccccc1)S(=O)(=O)c1ccccc1[N+](=O)[O-],1.0,-16.1,-3.5,6.0,x,x,
O=C(O)C[C@H]1c2cc(F)ccc2S(=O)(=O)N1C1CCCC1,44.0*,-22.1,11.6,2.6,-2.0,98.2,
c1ccc2c(c1)ccc1ccccc12,0.0,-4.4,0.3,x,x,x,
Cc1ccc2c(c1)COc1c3ccc(C(=O)N4CCOCC4)cc3nn1-2,1.0,29.7,-5.5,-2.6,x,x,
O=C(CSC(=S)N1CCCC1)N1CCN(S(=O)(=O)c2ccccc2F)CC1,0.0,11.2,14.9,2.6,x,x,
Cc1cccc(-n2c(N)c(-c3nc4ccccc4n3C)c3nc4ccccc4nc32)c1,97.0*,x,2.5,-0.3,x,x,GRK2 confirm 2=-104.0;FAM quench SP=100.0
CCN(CC(=O)NCc1ccc(F)cc1)C(=O)C(C)Oc1cccc(Cl)c1 (stereo unspecified),79.0*,15.5,1.9,3.7,-1.5,101.5,
O=C1Nc2cc(C(=O)N3CCOCC3)ccc2S/C1=C/c1ccccc1F,x,5.7,-1.4,x,x,x,
Cc1ccccc1NC(=O)CC1SC(=O)N(c2ccccc2)C1=O (stereo unspecified),1.0,1.6,10.0,8.1,x,x,
Cn1c2ccccc2c(=O)c2ccc(-c3ccc4c(c3)OCO4)cc21,0.0,-22.0,12.2,8.9,x,x,
